The source made the active and inactive calls. Rule for the calls: active = hit-call score of the fitted dose curve at least 0.9, where 1 is the maximum; inactive = score below 0.9.

Here are results for 18 compounds from PubChem BioAssay (EPA / NIEHS).

Conditions in all cases: mRNA level, 48 h; actives raise or lower the signal
Read-out in assay [1]: Potassium channel subfamily K member 1 (KCNK1), KCNK1 (gene 3775)
The assay is described as follows: LTEA_HepaRG_KCNK1: Life Technologies and Expression Analysis (LTEA) Assay for Potassium channel subfamily K member 1 (KCNK1) using HepaRG (AID 2283511). Put shortly: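 HepaRG, 48 h exposure, 8-pt half-log series top 100 uM, 0.5% DMSO vehicle, duplicates. Readout: KCNK1 transcript by qRT-PCR (Fluidigm array), housekeeping-normalized; bidirectional curve fit relative to DMSO baseline.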

Read-out in assay [2]: Keratin 19 (KRT19), KRT19 (gene 3880)
Put plainly: LTEA_HepaRG_KRT19: Life Technologies and Expression Analysis (LTEA) Assay for Keratin 19 (KRT19) using HepaRG (AID 2283512). The method, boiled down:
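KRT19 transcript measured by TaqMan qRT-PCR, referenced to three housekeeping genes, after HepaRG cells received test chemicals for 48 h. Eight half-log concentrations, top 100 uM, 0.5% DMSO vehicle; increases and decreases both fitted.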

Read-out in assay [3]: JUN Transcription Factor, JUN (gene 3725)
Put plainly: LTEA_HepaRG_JUN: Life Technologies and Expression Analysis (LTEA) Assay for JUN Transcription Factor using HepaRG (AID 2283513). The method, boiled down: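 HepaRG, 48 h exposure, 8-pt half-log series top 100 uM, 0.5% DMSO, duplicate. JUN mRNA by qRT-PCR (Fluidigm), housekeeping-normalized (ACTB/GAPDH/POLR2A); bidirectional curve fit vs DMSO baseline.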

Read-out in assay [4]: Lipase C (LIPC), LIPC (gene 3990)
The assay is described as follows: LTEA_HepaRG_LIPC: Life Technologies and Expression Analysis (LTEA) Assay for Lipase C (LIPC) using HepaRG (AID 2283514). The method, boiled down: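 HepaRG, 48 h exposure, 8-pt half-log series from 100 uM in 0.5% DMSO, duplicates. Readout: LIPC mRNA by Fluidigm qRT-PCR, housekeeping-normalized (ACTB/GAPDH/POLR2A). Gain or loss fitted bidirectionally against DMSO baseline.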

Read-out in assay [5]: MicroRNA 122 (MIR122), gene 406906
The assay is described as follows: LTEA_HepaRG_MIR122: Life Technologies and Expression Analysis (LTEA) Assay for MicroRNA 122 (MIR122) using HepaRG (AID 2283516). Note: the transcript read is the microRNA miR-122. Put shortly: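 qRT-PCR read-out (TaqMan, Fluidigm array), normalized to three housekeeping genes; HepaRG cells dosed 48 h at 8 concentrations up to 100 uM in 0.5% DMSO, duplicate; gain or loss fitted against DMSO baseline.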

Read-out in assay [6]: matrix metalloproteinase-10 (MMP10), MMP10 (gene 4319)
Put plainly: LTEA_HepaRG_MMP10: Life Technologies and Expression Analysis (LTEA) Assay for matrix metalloproteinase-10 (MMP10) using HepaRG (AID 2283517). Put shortly:
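Transcript levels come from Fluidigm qRT-PCR normalized to three housekeeping genes, with curves fitted bidirectionally against 0.5% DMSO. Human HepaRG cells were dosed for 48 hours at concentrations up to 100 uM.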

Read-out in the next assay: MYC, MYC (gene 4609)
The assay is described as follows: LTEA_HepaRG_MYC: Life Technologies and Expression Analysis (LTEA) Assay for MYC using HepaRG (AID 2283518). The method, boiled down: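 MYC transcript changes, up or down relative to 0.5% DMSO, from TaqMan qRT-PCR normalized to three housekeeping genes. Human HepaRG cultures received chemicals for 48 h at eight half-log concentrations up to 100 uM, in duplicate.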

Read-out in assay [7]: matrix metalloproteinase-3 (MMP3), MMP3 (gene 4314)
Put plainly: LTEA_HepaRG_MMP3: Life Technologies and Expression Analysis (LTEA) Assay for matrix metalloproteinase-3 (MMP3) using HepaRG (AID 2283519). Put shortly:
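qRT-PCR read-out of MMP3 mRNA (normalised to three housekeeping genes) in HepaRG liver cells after 48 h chemical exposure; 8-point half-log series, top 100 uM, 0.5% DMSO vehicle. Bidirectional curve fitting against DMSO baseline.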

Read-out in assay [8]: Paternally Expressed 10 (PEG10), PEG10 (gene 23089)
Put plainly: LTEA_HepaRG_PEG10: Life Technologies and Expression Analysis (LTEA) Assay for Paternally Expressed 10 (PEG10) using HepaRG (AID 2283520).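 For AC50: differentiated HepaRG human liver cells in serum-free induction medium with 0.5% DMSO; PEG10 transcript by qRT-PCR normalised to ACTB GAPDH and POLR2A.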 The method, boiled down:
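qRT-PCR read-out: PEG10 mRNA normalised to three housekeeping genes, fitted bidirectionally against 0.5% DMSO vehicle. HepaRG cells received test chemicals for 48 h in serum-free induction medium, 8 points, top 100 uM, half-log steps.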

Read-out in assay [9]: Lipoprotein lipase (LPL), LPL (gene 4023)
Put plainly: LTEA_HepaRG_LPL: Life Technologies and Expression Analysis (LTEA) Assay for Lipoprotein lipase (LPL) using HepaRG (AID 2283515). The method, boiled down: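 HepaRG, 48 h exposure, 8-pt half-log dilutions from 100 uM, 0.5% DMSO vehicle, duplicates; qRT-PCR (Fluidigm array) of LPL mRNA vs housekeeping genes; bidirectional curve fit relative to DMSO baseline.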

As to `OCC(CO)(CO)CO`, the call in assay [1], in assay [2], in assay [3], in [4], in assay [5] and in [6] was inactive. In addition, the outcome with MYC, MYC (gene 4609) is “inactive”; in assay [7] it was “inactive”; in [8] it was “inactive”.
Regarding `C=CN1CCCC1=O`, the result in [1], in [3], in assay [4], in assay [9], in assay [5] and in assay [6] was inactive. The outcome in the assay with MYC, MYC (gene 4609) is “inactive”; in [7], “inactive”; in assay [8], “inactive”.
In the case of `OCCNCCO`, the result in assay [1], in assay [3], in assay [4], in assay [9], in assay [5] and in assay [6] was inactive. For the same compound, the outcome with MYC, MYC (gene 4609) is “inactive”; in assay [7], “inactive”; in assay [8] it was “inactive”.
As to `C[C@@H](Oc1ccc(CNC(=O)c2cccnc2Oc2ccc3c(c2)OCO3)c(F)c1)C(=O)O`, the compound was called inactive in [1], in [3], in assay [4], in assay [9], in assay [5] and in [6]. Moreover, the outcome is “inactive” with MYC, MYC (gene 4609) and “inactive” in [8].
Consider `c1ccc(C(O[C@@H]2CCCN(CCc3ccc4c(c3)OCO4)C2)c2ccccc2)cc1`, for which the call in [1], in assay [3] and in assay [6] was inactive. The AC50 in assay [4] is 76.5 µM (active); in assay [5], 69.7 µM (active); in the assay with MYC, MYC (gene 4609), 83.4 µM (active); in assay [7] it was 25.2 µM (active); in assay [8], 13.1 µM (active).
For `CCCCCCCCCC`, the outcome in [1] was “inactive”; in [3], “inactive”; in [4], “inactive”; in assay [5], “inactive”; in assay [6] it was “inactive”; with MYC, MYC (gene 4609), “inactive”. Moreover, the result in assay [7] and in [8] was inactive.
In the case of `CCCC(CCC)C(=O)O`, the compound was classed as inactive in assay [1], in assay [3], in assay [4], in assay [9], in assay [5] and in [6]. In addition, the outcome is “inactive” with MYC, MYC (gene 4609); “inactive” in assay [7]; “inactive” in [8].
As to `CC(C)c1nnc2ccc(-c3ocnc3-c3cc(F)ccc3F)cn12`, the outcome is “inactive” in [1]; “inactive” in [3]; “inactive” in [6]; “inactive” with MYC, MYC (gene 4609); “inactive” in assay [8]. For the same compound, the figures for the AC50 in assay [4], in [5] and in assay [7] were 83.4 µM (active), 50 µM (active) and 7.09 µM (active), respectively.
Consider `COc1cc2c(c(OC)c1OC)-c1ccc(OC)c(=O)cc1[C@@H](NC(C)=O)CC2`, for which the compound was called inactive in assay [1] and in assay [3]. In addition, the concentration at half-maximal activity (AC50) in assay [4] is 0.301 µM (active); in assay [9], 0.096 µM (active); in assay [5], 0.113 µM (active); in assay [6], 0.0147 µM (active); in the assay with MYC, MYC (gene 4609), 0.144 µM (active); in [7] it was 0.152 µM (active). Also, the AC50 in assay [8] was 0.112 µM (active).
`O=S(=O)(O)c1ccc(N=Nc2c(O)ccc3cc(S(=O)(=O)O)ccc23)cc1`: the outcome in assay [1] is “inactive”; in [3], “inactive”; in assay [4] it was “inactive”; in assay [5], “inactive”; in assay [6], “inactive”; with MYC, MYC (gene 4609), “inactive”. Besides, the compound was called inactive in assay [7] and in [8].
Consider `CCCc1ccccc1`, for which the compound was classed as inactive in assay [1], in assay [3], in assay [4], in assay [9], in assay [5] and in assay [6]. The outcome with MYC, MYC (gene 4609) was “inactive”; in assay [7] it was “inactive”; in assay [8] it was “inactive”.
For the compound `CCn1nc(C)c2c1C(=O)NCC(c1ccc(O)cc1)=N2`, the outcome in assay [1] was “inactive”; in assay [3] it was “inactive”; in assay [4], “inactive”; in [5], “inactive”; in assay [6], “inactive”; in the assay with MYC, MYC (gene 4609), “inactive”. Also, the outcome in [7] and in [8] was inactive.
For the compound `Cn1cc[nH]c1=S`, the outcome in [1] is “inactive”; in assay [3], “inactive”; in [4], “inactive”; in [5], “inactive”; in assay [6], “inactive”; with MYC, MYC (gene 4609), “inactive”. Also, the result in assay [7] and in [8] was inactive.
Turning to `CCCCCCCC/C=C\CCCCCCCC(=O)OC[C@@H](O)[C@H]1OC[C@H](O)[C@H]1O`, the compound was called inactive in assay [1], in assay [3], in assay [4], in assay [9], in assay [5] and in assay [6]. In addition, the outcome in the assay with MYC, MYC (gene 4609) was “inactive”; in [7], “inactive”; in assay [8], “inactive”.
Consider `CCc1ccc(O)c(C(C)(C)C)c1`, for which the outcome in assay [1] was “inactive”; in assay [3] it was “inactive”; in assay [4] it was “inactive”; in assay [5], “inactive”; in assay [6], “inactive”; with MYC, MYC (gene 4609), “inactive”. For the same compound, the outcome in assay [7] and in assay [8] was inactive.
Turning to `O=C(O)[C@H](O)[C@@H](O)C(=O)O`, the outcome in [1], in assay [3], in [4], in assay [9], in assay [5] and in [6] was inactive. Besides, the outcome with MYC, MYC (gene 4609) was “inactive”; in assay [7], “inactive”; in assay [8], “inactive”.
For `NC(=O)NN=Cc1ccc([N+](=O)[O-])o1`, the half-maximal activity concentration (AC50) in assay [1] is 0.223 µM (active); in assay [3], 11.6 µM (active); in [4], 0.233 µM (active); in assay [6], 9.92 µM (active); with MYC, MYC (gene 4609) it was 0.151 µM (active); in assay [7], 0.256 µM (active). The call in assay [5] and in assay [8] was inactive.
Consider `COc1cc(C(C)C)c2c(c1)S(=O)(=O)N(COc1cc(=O)n3cccc(OCCN4CCCCC4)c3n1)C2=O`, for which the outcome in assay [1] was “inactive”; in assay [3] it was “inactive”; with MYC, MYC (gene 4609), “inactive”. Also, the AC50 is 23.4 µM (active) in assay [5], 21.1 µM (active) in assay [6], 19.7 µM (active) in assay [7] and 19.5 µM (active) in assay [8].

What is called AC50 is the midpoint of the concentration-response curve, whichever way the signal moves.
